According to PubChem BioAssay AID1851 (National Center for Advancing Translational Sciences (NCATS), 2009):
The whole screen tested about 16,000 compounds, of which about 2,600 (16%) were called active. About 20% were inconclusive and are not listed. The call rests on the fitted dose curve; in most records, active means well fitted curve in the direction sought with a large enough effect; inconclusive means small, poorly fitted or top-dose-only effect, or effect the other way; inactive means no such curve, though single readings can be large or run the other way. A selection follows.

Target: Cytochrome P450 2D6 (Homo sapiens) (UniProt P10635)
Sequence (P10635 whole entry, looked up): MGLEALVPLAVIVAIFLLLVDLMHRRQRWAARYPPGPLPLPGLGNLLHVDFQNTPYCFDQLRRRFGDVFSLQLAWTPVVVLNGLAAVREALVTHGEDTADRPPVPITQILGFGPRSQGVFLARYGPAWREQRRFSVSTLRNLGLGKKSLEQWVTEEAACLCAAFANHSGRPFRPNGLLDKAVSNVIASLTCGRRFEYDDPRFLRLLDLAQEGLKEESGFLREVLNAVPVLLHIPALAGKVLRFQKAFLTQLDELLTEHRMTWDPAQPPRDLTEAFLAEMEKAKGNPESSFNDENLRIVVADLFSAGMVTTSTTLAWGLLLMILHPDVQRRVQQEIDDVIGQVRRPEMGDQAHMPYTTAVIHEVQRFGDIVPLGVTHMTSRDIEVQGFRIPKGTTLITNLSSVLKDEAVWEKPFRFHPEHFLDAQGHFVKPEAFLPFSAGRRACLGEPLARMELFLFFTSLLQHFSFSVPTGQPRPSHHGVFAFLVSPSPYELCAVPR
Assay: Cytochrome panel assay with activity outcomes
Details: recombinant CYP, pro-luciferin dealkylation, luminescence, p450-cyp2d6; series mostly up to 57.1 µM; activity, negative = inhibition: at the top concentration
On the % scale 0 is the no-effect control and ±100 the full control effect.

SMILES | activity, negative = inhibition | AC50
C#CCCCO/N=C1/C[C@@H](O)[C@@H](O)[C@@H]2[C@@H]3C(=O)N(C[C@@H]4CCCO4)C(=O)[C@H]3CC[C@@H]12 | 9.44% [at 11.4 µM] (inactive) | 
Cc1ccc(C(C2C(=O)CC(C)(C)CC2=O)C2C(=O)CC(C)(C)CC2=O)s1 | 2.33% (inactive) | 
CC(=O)[C@H]1CC[C@@H]2[C@H]3CC=C4C[C@@H](O)CC[C@]4(C)[C@H]3CC[C@]12C | 13.6% [at 25.6 µM] (inactive) | 
COc1ccc(NC(=O)C2(c3ccc(NC(=O)c4ccc(OC(C)=O)cc4)cc3)CCCC2)cc1 | -0.389% (inactive) | 
CCN(CC)C(=O)c1cc2cc([N+](=O)[O-])ccc2s1 | -21.9% (inactive) | 
Cc1nc2cncnc2n(-c2ccccc2)c1=O | -8.35% (inactive) | 
O=C(NCC1COc2ccccc2O1)C1C2C=CC3(CN(Cc4cccs4)C(=O)C13)O2 (stereo not given) |  | 14.1 µM (active)
CCc1ccc(C(=O)CN(C#N)c2nc(C)cc(C)n2)cc1 |  | 6.31 µM (active)
CC(C)[C@@H](OCc1ccccc1)[C@H](C)/C=N\OC[C@@H](O)[C@@H]1O[C@@H]2OC(C)(C)O[C@@H]2[C@H]1O | 15.3% [at 11.4 µM] (inactive) | 
CCCCCNCc1cccc(Br)c1 |  | 2 µM (active)
COc1ccccc1CC(=O)O/N=C(\N)c1cccc([N+](=O)[O-])c1 | -22.3% (inactive) | 
O=c1c(-c2cccc(F)c2)nc2cncnc2n1Cc1ccccc1Cl | -3.25% (inactive) | 
COc1ccccc1CNS(=O)(=O)c1ccc2[nH]cc(C(=O)O)c(=O)c2c1 | 11.4% (inactive) | 
COc1ccc([C@@H]2Sc3ccccc3N(CCN(C)C)C(=O)[C@@H]2OC(C)=O)cc1 | -0.971% (inactive) | 
O=C(O)Cc1ccc(O)c(O)c1 | -3.67% (inactive) | 
COc1ccc(C(=O)/C=C2/c3ccccc3CC(C)(C)N2C)cc1 |  | 0.282 µM (active)
Cc1ccc(-n2c(CCC(=O)O)ccc2-c2cccs2)cc1C | 3.62% (inactive) | 
O=C(N/N=C/c1ccc(OCc2ccccc2)cc1)c1cccs1 | -1.86% (inactive) | 
COc1ccc(Cl)cc1N=Nc1ncc[nH]1 |  | 2.51 µM (active)
O=C1O[C@H](CN2CCOCC2)CN1/N=C\c1ccc([N+](=O)[O-])o1 | -18.9% [at 25.6 µM] (inactive) | 
N#CCCn1c(=O)cnc2cnc(OCc3ccccc3)nc21 | -3.27% (inactive) | 
CCCNC(=O)N1CCC(C(=O)c2ccc(F)cc2)CC1 | -24.1% (inactive) | 

SMILES | activity, negative = inhibition | AC50
Cc1ccc(NC(=O)CCC(=O)c2ccc(F)cc2)cc1Cl | -10.9% (inactive) | 
CCOC(=O)CSc1nnc(CSc2nc3sc4c(c3c(=O)[nH]2)CCCC4)n1-c1ccccc1 | -29.7% (inactive) | 
O=C(Nc1ccccc1)c1ccccc1CC[N+](=O)[O-] | 7.91% (inactive) | 
CC[C@H](C)C(=O)O[C@@H]1C[C@H](C)C=C2C=C[C@H](C)[C@@H](CC[C@H]3C[C@@H](O)CC(=O)O3)[C@H]21 | -10.6% [at 25.6 µM] (inactive) | 
CCCn1c(C)nc2c(c1=O)c1nc3ccccc3nc1n2CCC1=CCCCC1 | -23.2% (inactive) | 
CCOC(=O)c1sc(NC(=O)CSc2nc(C)cc(C)n2)c(C#N)c1C | -15.9% (inactive) | 
COc1cccc(-c2cc(=O)c3ccccc3o2)c1N |  | 7.94 µM (active)
COc1ccccc1C(=O)NC(=S)N1CCCc2ccccc21 | 1.45% (inactive) | 
COC(=O)[C@@]1(Cc2ccccc2)[C@H]2c3cc(C(=O)N4CCCC4)n(Cc4c(CO)[nH]cc(C)c4=O)c3C[C@H]2CN1C(=O)c1ccccc1 |  | 12.6 µM (active)
COc1ccc(-n2c(=O)c(-c3ccc(Cl)cc3)nc3cnc(N4CCNCC4)nc32)cc1 | -4.61% (inactive) | 
O=C1CC(c2ccccc2)Cc2nc(N3CCc4ccccc4C3)ncc21 (stereo not given) | -15.2% (inactive) | 
c1ccc(CNc2nc(-c3ccc4c(c3)OCO4)nc3ccccc23)cc1 |  | 12.6 µM (active)
CCOC(=O)COc1ccc(/C=C/[N+](=O)[O-])c(OCC(=O)OCC)c1 | -6.43% (inactive) | 
O=C(COC(=O)c1cccc(S(=O)(=O)N2CCOCC2)c1)Nc1nc(-c2ccccc2Cl)cs1 | -27.2% (inactive) | 
CCOC(=O)c1ccccc1OCc1cc(/C=N/n2cnnc2)ccc1OC | -11.9% (inactive) | 
CC(=O)N1CCC2(CC1)CN(c1ccccc1)C2 | 3.1% (inactive) | 
COC(=O)[C@@]1(Cc2ccc(F)cc2)[C@H]2c3cc(C(=O)N(C)C)n(Cc4c(CO)[nH]cc(C)c4=O)c3C[C@H]2CN1C(=O)c1ccccc1 |  | 15.8 µM (active)
Cc1cc(Cc2c(C)c(C)c(Cc3cc(C)cc(C(C)(C)C)c3O)c(C)c2C)c(O)c(C(C)(C)C)c1 | 12% [at 11.4 µM] (inactive) | 
O=C(c1ccc(Cl)cc1)N1CCN(c2cc(=O)[nH]nc2-c2ccccc2)CC1 | 6.15% (inactive) | 
CCc1ccc(N(C(=O)c2snc(C(N)=O)c2N)C(C(=O)NCCC(C)C)c2c[nH]c3ccccc23)cc1 (stereo not given) | -29.2% (inactive) | 
C[C@@H](O)[C@H]1C(=O)N2C(C(=O)O)=C(S[C@@H]3CN[C@H](C(=O)N(C)C)C3)[C@H](C)[C@H]12 | 4.97% [at 25.6 µM] (inactive) | 
O=c1nc2ccccc2c(NS(=O)(=O)c2ccc(Cl)cc2)n1-c1ccccc1 | 10.2% (inactive) | 

SMILES | activity, negative = inhibition | AC50
COc1cc(CC(=O)OC2CCOC2=O)cc(OC)c1OC (stereo not given) | 2.51% (inactive) | 
Fc1ccc(N2CCN(c3ccc4c(C(F)(F)F)cc(C(F)(F)F)nc4n3)CC2)cc1 | -0.372% (inactive) | 
O=C(O)[C@H](Cc1ccc(O)c([N+](=O)[O-])c1)N1C(=O)c2ccccc2C1=O | 6.61% [at 11.4 µM] (inactive) | 
CC1=C(CC(=O)O)c2cc(F)ccc2/C1=C\c1ccc(S(C)(=O)=O)cc1 | 8.35% (inactive) | 
CC1(C)c2ssc(=S)c2-c2ccccc2N1C(=O)CSC1=NCCS1 | -7.47% (inactive) | 
N#Cc1ccc(CN2CCCC3(CCN(C(=O)c4cccc(F)c4)CC3)C2)cc1 | -6.36% (inactive) | 
O=C(c1ccc(C(F)(F)F)cc1)c1c[nH]c(C(=O)NCCCn2ccnc2)c1 |  | 2.51 µM (active)
CN(C)c1ncc2ncc(=O)n(CCC#N)c2n1 | 3.67% (inactive) | 
Cc1ccc(-c2csc(NC(=S)NC(=O)/C=C/c3ccco3)n2)cc1 | 15.4% (inactive) | 
CCCCS(=O)(=O)NC1=NCN(Cc2ccco2)CN1 | -3.88% (inactive) | 
Cc1cccc(Cc2c(C)nc3nc(SCC(=O)NCc4ccco4)nn3c2C)c1 | -28.1% (inactive) | 
COc1ccc(C(=O)NCc2ccc(-c3nc4ccccc4s3)cc2)cc1 | -11.6% (inactive) | 
CN1C(=O)/C(=C\c2ccccc2)Sc2ccc(C(=O)N3CCN(c4ccccn4)CC3)cc21 |  | inactive
Cc1cc(-c2ccc(Cl)cc2)oc(=O)c1NC(=O)c1ccccc1 | -25.3% (inactive) | 
CC(C(=O)NC1CCCC1)N(C(=O)c1snc(C(N)=O)c1N)c1ccc2c(c1)OCCO2 (stereo not given) |  | 14.1 µM (active)
Cc1[nH]c(=O)c(C(=O)/C=C/c2ccccc2F)c2c1CCCC2 | -24.7% (inactive) | 
NC(=O)C1(N2CCCCC2)CCN(C(=O)c2cccn3c(=O)c4cc(Cl)ccc4nc23)CC1 | -10.6% (inactive) | 
COc1ccccc1CN(Cc1cc2cc(C)cc(C)c2[nH]c1=O)Cc1nnnn1CC1CCCO1 (stereo not given) | -28.2% (inactive) | 
C1CNCCOCCNCCN1 | -1.08% (inactive) | 
C[C@@H](NCc1cc(Br)cc2[nH]c(=O)c(=O)[nH]c12)P(=O)(O)O | -8.92% (inactive) | 
O[C@@H](c1cc(-c2ccc(Cl)cc2)nc2ccccc12)[C@@H]1CCCCN1 |  | 0.631 µM (active)
